L3MBTL1 inh – blocks human L3MBTL1. Q9Y468. Potency, µM (highest dose often 57.1 µM), usual class: inhibitors. AlphaScreen L3MBTL1–H3K9me1 peptide binding. actives 0.66% (n = 230,000); note: nearly all actives have a fitted effect of over 60% in size
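First, the protein-peptide complex forms for 30 min at room temperature (L3MBTL1 50 nM, biotinylated H3K9me1 peptide 75 nM). Next, compounds are pin-transferred and incubated 30 min. Finally, AlphaScreen beads are added and read after 30 min.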
BAZ2B inh – inhibitors of human BAZ2B bromodomain; actives 4.4% (n = 360,000); Potency, µM (top dose mostly 114 µM), usual class: inhibitors; AID 504333; AlphaScreen BAZ2B-H3K14Ac peptide displacement; Q9UIF8; note: nearly all actives have a fitted effect of over 60% in size
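AlphaScreen displacement of biotin-H3(5-23)K14Ac peptide (50 nM final) from BAZ2B (50 nM final) in PBS pH 7.4, 0.01% Tween-20; complex preformed 30 min RT, then compounds (top 110 uM) 30 min RT, beads 20 min dark.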
KDM4E inh – JMJD2E (human) inhibition | AID 2147 | Potency, µM (doses to about 57.1 µM), usual class: inhibitors | B2RXH2 | actives 1.6% (n = 230,000) | JMJD2E catalytic domain, FDH-coupled NADH fluorescence (FDH is formaldehyde dehydrogenase); active = well fitted inhibition curve with a large enough effect, not every such curve was filed as active; inconclusive = small, poorly fitted or top-dose-only effect, or another doubt; inactive = no such curve, though single readings can be large or run the other way; note: nearly all actives have a fitted effect of over 50% in size
Target sequence (B2RXH2 1-337 limits assumed): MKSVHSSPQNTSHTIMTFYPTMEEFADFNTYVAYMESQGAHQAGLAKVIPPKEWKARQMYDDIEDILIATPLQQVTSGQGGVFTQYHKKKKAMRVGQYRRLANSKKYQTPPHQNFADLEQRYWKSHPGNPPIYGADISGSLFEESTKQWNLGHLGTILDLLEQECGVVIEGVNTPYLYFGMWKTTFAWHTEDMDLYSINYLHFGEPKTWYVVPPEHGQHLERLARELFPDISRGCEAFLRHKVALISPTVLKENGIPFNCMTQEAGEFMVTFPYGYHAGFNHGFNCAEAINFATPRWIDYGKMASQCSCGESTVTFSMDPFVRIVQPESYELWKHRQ
PI5P4Ka inh – PI5P4K alpha (human) kinase inhibition. P48426. PI5P4Kalpha enzyme, ADP-Glo luminescence, 60 min; stronger effect = lower value. max response, %. actives 1.2% (n = 330,000); active = max response of -50% or lower; inconclusive = between -30% and -50%; inactive = -30% or higher; note: value at the top dose of about 77 µM
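Controls without substrate or without enzyme flank wells where PI5P4Kalpha converts substrate using 5 microM ATP (final). Incubation lasts 60 minutes at room temperature; ADP formed is read by ADP-Glo luminescence.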
JMJD2A Tudor – inhibitors of human JMJD2A Tudor domain; O75164; AlphaScreen JMJD2A-Tudor / H3K4me3 peptide binding; Potency, µM (series often up to 114 µM), most hits filed as inhibitors; actives 4.4% (n = 390,000); AID 504339; note: nearly all actives have a fitted effect of over 50% in size
HP1b binding inh – blocks HP1-beta chromodomain binding to methylated histone tails | P83916 | AlphaScreen HP1-beta / biotin-H3K9me3 peptide binding | Potency, µM (highest dose often 114 µM), usual class: inhibitors | actives 0.56% (n = 390,000) | AID 540317; note: nearly all actives have a fitted effect of over 70% in size
Target sequence (P83916 whole entry, looked up): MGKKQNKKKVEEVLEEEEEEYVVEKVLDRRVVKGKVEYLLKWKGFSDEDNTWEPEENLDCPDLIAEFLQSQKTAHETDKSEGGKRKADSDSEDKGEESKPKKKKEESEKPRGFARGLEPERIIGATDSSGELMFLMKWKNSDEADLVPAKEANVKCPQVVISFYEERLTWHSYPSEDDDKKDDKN
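Compound inhibition of the preformed complex between 50 nM HP1-beta and 50 nM biotinylated H3K9me3 peptide was read by AlphaScreen. Buffer was PBS pH 7.4 with 0.01% Tween-20. Incubations ran 30 min at room temperature, with 10 ug/mL donor/acceptor beads.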
A number is an active result; i = inactive; ? = inconclusive; nt = no result shown; [ ] = remark or other dose. Hits are enriched below; roughly 5.7% of the tested compounds scored in any of these assays. Unless noted, calls come from the whole dose curve; as a rule, active = well fitted inhibition curve with a large enough effect; inconclusive = small, poorly fitted or top-dose-only effect; inactive = no such curve, though single readings can be large or run the other way.

SMILES	L3MBTL1 inh	BAZ2B inh	KDM4E inh	PI5P4Ka inh	JMJD2A Tudor	HP1b binding inh
CSc1ccc(/C=N/NC(=O)CN2CCN(Cc3ccccc3Cl)CC2)cc1	i	i	i	i	i	i
CNC(=S)N/N=C/c1ccc(-c2ccc(Cl)c([N+](=O)[O-])c2)o1	i	79µM	i	i	i	i
COc1ccc(NC(=O)Nc2cccc3[nH]c([C@@H]4O[C@H](CO)[C@@H](O)[C@H](O)[C@H]4O)nc23)cc1OC1CCCC1	nt	nt	nt	i	nt	nt
COc1ccccc1/C=C/C=N/n1c(-c2ccccn2)n[nH]c1=S	?	14.1µM	?	i	8.91µM	i
C(=C\c1ccccc1)/CN1CCN(Cc2ccc3c(c2)OCO3)CC1	i	50.1µM	nt	i	1.26µM	?
COc1ccc(C2CC(c3ccccc3)Oc3cc4c(cc32)OCO4)cc1 (centres undefined)	nt	nt	nt	nt	35µM	?
O=C(O)c1cccc2cccnc12	nt	?	i	i	i[11.4 µM]	i
Cn1/c(=N/N=C/c2ccccn2)sc2ccccc21	?	?	i	i	89µM	?
O=C(Nc1ccc(S(=O)(=O)Nc2nccs2)cc1)c1cc(-c2ccccc2)nc2ccccc12	i	?	i	i	31.6µM	?
Cc1nnc2sc(SCC(=O)Nc3ccc(Cl)cc3)nn2c1=O	nt	39.8µM	i	i	?	i
CCN(CC)S(=O)(=O)c1ccc2c(c1)nc(CN(C)C(=O)c1cccc(Cl)c1)n2C	nt	i	nt	nt	i	i
CCC(=O)N1c2ccc(S(=O)(=O)CCC(=O)Nc3ccc(Br)c(C)c3)cc2CC1C (centres undefined)	nt	nt	nt	nt	22µM	i
O=[N+]([O-])c1cc(C(F)(F)F)ccc1N1CCN(CCO)CC1	i	i	i	i	i	i
O=C(Nc1c2c(nn1-c1ccc(F)cc1)CS(=O)(=O)C2)c1ccc(Br)o1	nt	i	nt	i	i	i
O=C(N/N=C/c1ccc(O)cc1O)c1ccc(NC(=O)C2CCCCC2)cc1	nt	i	nt	i	i	i
CC1=C(C(=O)Nc2cccc(C(F)(F)F)c2)C(c2ccccn2)n2ncnc2N1 (centres undefined)	nt	?	nt	nt	50µM	i
CCOc1ccc(CN(C(=O)/C=C/c2ccco2)C2CCS(=O)(=O)C2)cc1 (centres undefined)	nt	?	nt	i	i	i
Cc1nc(NC(=O)c2ccccc2)sc1-c1csc(NCc2ccccc2)n1	nt	?	i	i	?	i
CCc1ccc(OCCOCC(O)CNC2CCCC2)cc1 (centres undefined)	i	i	i	i	i	i
O=C(CCC(=O)Nc1ccc(F)cc1)N/N=C/c1ccccc1O	i	i	25µM	i	i	i
C=CCOc1ccccc1/C=c1\sc2nc(-c3oc4ccccc4c3C)nn2c1=O	nt	nt	nt	nt	i	i
O=C1c2[nH]nc(-c3ccc(F)cc3)c2C(c2ccccc2F)N1c1ccccc1 (centres undefined)	nt	i	nt	nt	i	i
CC(=O)c1c(N2CCN(C)CC2)[nH]c(-c2ccccc2)nc1=S	i	?	i	i	79µM	i
O=C(NC(=S)Nc1ccccc1N1CCCC1)c1ccco1	i	39.8µM	i	i	?	?
O=C(CCN1CCCCC1=O)NC1CCCN(Cc2ccc(Cl)cc2)C1 (centres undefined)	nt	?	nt	i	i	i
SMILES	L3MBTL1 inh	BAZ2B inh	KDM4E inh	PI5P4Ka inh	JMJD2A Tudor	HP1b binding inh
C=CCn1c(SCC(=O)Nc2c(C)n(C)n(-c3ccccc3)c2=O)nc2scc(-c3ccccc3)c2c1=O	nt	i	i	i	i	i
C=CCc1ccccc1OCC(O)CN1CCN(CCN2C(=O)c3cccc4cccc(c34)C2=O)CC1 (centres undefined)	i	?	?	i	?	?
O=C(CCNS(=O)(=O)c1ccc2c(c1)CCN2C(=O)C1CC1)N1CCN(c2ccc(F)cc2)CC1	nt	i	nt	nt	45µM	i
CC(OC(=O)c1ccccc1C(=O)N(C)C1CCCCC1)C(=O)NC1(C#N)CCCCC1 (centres undefined)	i	i	nt	i	i	i
CCc1cccc(NC(=O)C(Cc2ccccc2)n2cccc2)c1 (centres undefined)	nt	i	nt	nt	i	i
CCc1ccc(Nc2n[n+](-c3ccccc3)c(-c3cccc(C)c3)s2)cc1	i	35µM	nt	i	79µM	i
CCCn1cnc2cc(NCc3ccc(Br)cc3)ccc21	nt	44.7µM	nt	i	15.8µM	?
Cc1ccc(S(=O)(=O)/N=C2/C=C(Sc3ncn[nH]3)C(=O)c3ccccc32)cc1	i	45µM	4µM	-100	2.8µM	8.9µM
